Source: PubChem BioAssay (National Center for Advancing Translational Sciences (NCATS))
DRD3 agonist = qHTS of D3 Dopamine Receptor Agonist: qHTS | D(3) dopamine receptor (Homo sapiens), P35462 | 410,000 compounds, 0.58% hits | max activation, % | AID 652048, 2013 | D3R DiscoveRx beta-arrestin cells, luminescence, 90 min; in the data active = max activation above about 30%; also: 0% is about no effect
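Cells at 1500/well, incubated overnight, then treated with pinned compounds (dopamine as control) for 90 min at 37 degrees C. DiscoveRx reagent added for 30 - 60 minutes at room temperature; luminescence read.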
TRPML1 ag = qHTS for Agonists of the Human Mucolipin Transient Receptor Potential 1 (TRPML1); Mucolipin-1 (Homo sapiens), Q9GZU1; TRPML1-expressing cells, Ca2+ dye fluorescence, FDSS; activation, % (test concentration not listed); 410,000 compounds, 0.12% hits; in the data active = activation above about 50%; inconclusive = mostly about 30% to 49%; also: 0% is about no effect
Target sequence (Q9GZU1 whole entry, looked up): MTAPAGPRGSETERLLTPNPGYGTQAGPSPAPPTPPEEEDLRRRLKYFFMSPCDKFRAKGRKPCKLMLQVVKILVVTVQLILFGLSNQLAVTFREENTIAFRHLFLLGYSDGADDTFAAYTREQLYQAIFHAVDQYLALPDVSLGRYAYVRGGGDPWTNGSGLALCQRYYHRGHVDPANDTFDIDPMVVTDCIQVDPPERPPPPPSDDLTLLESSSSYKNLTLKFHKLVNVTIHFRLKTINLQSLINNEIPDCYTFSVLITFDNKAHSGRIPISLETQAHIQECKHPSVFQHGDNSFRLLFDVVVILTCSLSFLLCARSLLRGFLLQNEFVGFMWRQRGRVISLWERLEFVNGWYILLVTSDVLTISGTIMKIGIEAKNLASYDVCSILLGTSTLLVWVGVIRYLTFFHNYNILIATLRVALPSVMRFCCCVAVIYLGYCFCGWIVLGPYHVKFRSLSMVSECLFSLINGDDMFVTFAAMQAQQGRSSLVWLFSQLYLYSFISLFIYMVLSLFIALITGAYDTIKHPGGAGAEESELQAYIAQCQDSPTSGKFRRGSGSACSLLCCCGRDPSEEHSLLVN
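In this qHTS format, compounds were pin-transferred onto Ca8-dye-loaded TRPML1-DL cells induced with Tet overnight, and intracellular Ca2+ fluorescence was recorded kinetically for 110 s after a 10 s baseline. A subsequent 4uM final 54-4 (EC80) addition followed by a second 110 s read served as the antagonist phase.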
TRPML1 inh = qHTS for Inhibitors of the Human Mucolipin Transient Receptor Potential 1 (TRPML1); Mucolipin-1 (Homo sapiens), Q9GZU1; TRPML1-inducible cells, Ca2+ dye fluorescence, FDSS; hits give low values; inhibition of EC80 agonist-evoked calcium signal; activity change, negative = inhibition, % (test concentration not listed); 390,000 compounds, 0.02% hits; in the data active = activity change below about -50%; inconclusive = between about -30% and that limit;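 also: stimulus is agonist 54-4 at its EC80 concentration; % is scaled to controls: 0 for no effect and ±100 for the full control effect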
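Tet-induced TRPML1-DL cells loaded with Ca8 no-wash calcium dye were read kinetically on FDSS. Compound addition was followed by EC80 agonist 54-4 (4 uM final); inhibition was read over 110 s.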
DRD3 antagonist = qHTS of D3 Dopamine Receptor Antagonist: qHTS; max response, negative = inhibition, %; D3R cells, DiscoveRx beta-arrestin luminescence, antagonist mode; hits give low values; D(3) dopamine receptor (Homo sapiens), P35462; 360,000 compounds, 2.5% hits; in the data active = max response below about -50%; inconclusive = no clear call, values can overlap the other calls; also: % is scaled to controls: 0 for no effect and ±100 for the full control effect
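Cells expressing the human receptor were seeded at 1500 cells/well, incubated overnight at 37 degrees C in 5% CO2, then exposed to library compounds with dopamine controls for 90 minutes at 37 degrees C before luminescent detection.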
The depositor's hits bear a star. In the library only some 2.9% were active in any assay of this set; here they are far more common.

For CCCCN(CC)CCCNC(=S)Nc1ccc2nc(N3CCN(C)CC3)cc(C)c2c1 the results were DRD3 agonist 6, TRPML1 ag 0, TRPML1 inh 1 and DRD3 antagonist inconclusive.
For CCN(CC)S(=O)(=O)c1cccc(S(=O)(=O)N2CCCCC2)c1 the results were DRD3 agonist 2, TRPML1 ag 0, TRPML1 inh 13 and DRD3 antagonist 13.
For Oc1ccc(Cc2ccccc2)c2cccnc12 the results were DRD3 agonist -10, TRPML1 ag 2, TRPML1 inh 1 and DRD3 antagonist -29.
`Nc1ncnc2c1ncn2[C@@H]1O[C@H](CNC(=O)[C@H](N)Cc2cscn2)[C@@H](O)[C@H]1O` gave DRD3 agonist -2, TRPML1 ag 0, TRPML1 inh 17 and DRD3 antagonist -84*.
For Cc1sc2ncnc(N3CCC(C(=O)NNC(=O)COc4ccccc4F)CC3)c2c1C the results were DRD3 agonist 34*, TRPML1 ag -1, TRPML1 inh 18 and DRD3 antagonist 10.
For Cc1ccc(NC(=O)c2ccc(NCCCN3CCC(C)CC3)c([N+](=O)[O-])c2)cc1F the results were DRD3 agonist -13, TRPML1 ag 0, TRPML1 inh -17 and DRD3 antagonist -65*.
COc1ccccc1CCNC(=O)C(C)Sc1nc(-c2ccccc2)cc(C(F)(F)F)n1 (configuration not stated) was read as DRD3 agonist -20, TRPML1 ag -1 and TRPML1 inh -12.
Screening O=C(Cn1ncc2c([nH]c3ccccc32)c1=O)NCCCN1CCN(c2ccccc2)CC1 returned DRD3 agonist 6, TRPML1 ag 1, TRPML1 inh -12 and DRD3 antagonist -63*.
Screening CN(C)c1ccc(C(=O)c2ccc(O)cc2O)cc1 returned DRD3 agonist -4, TRPML1 ag 1, TRPML1 inh -11 and DRD3 antagonist -21.
For Cc1cc(C)cc(OC(=O)CS(=O)c2ccc(C(F)(F)F)cc2[N+](=O)[O-])c1 (configuration not stated) the results were DRD3 agonist -9, TRPML1 ag 0, TRPML1 inh 17 and DRD3 antagonist -73*.
Cc1ccc(Nc2c3c(nc4nncn24)CCC3)c(C)c1 was read as DRD3 agonist 1, TRPML1 ag -1 and TRPML1 inh -10.
Cc1ccc(NC(=O)c2ccc(NCCN)c([N+](=O)[O-])c2)cc1 was read as DRD3 agonist -6, TRPML1 ag -1, TRPML1 inh -6 and DRD3 antagonist -9.
Screening Cc1ccn2c(CNCCCn3cccn3)c(C(=O)N3CCCCCC3)nc2c1 returned DRD3 agonist -15, TRPML1 ag 0, TRPML1 inh 5 and DRD3 antagonist -58*.
COc1ccc(/C=N/Nc2nnc(C)n2N)cc1OC(C)=O was read as DRD3 agonist -10, TRPML1 ag -1, TRPML1 inh -2 and DRD3 antagonist -56*.
For C[C@H](CO)N1C[C@H](C)[C@@H](CN(C)C(=O)NC2CCCCC2)Oc2ccc(NC(=O)Nc3ccc(C(F)(F)F)cc3)cc2C1=O the results were DRD3 agonist 54*, TRPML1 ag 0, TRPML1 inh 0 and DRD3 antagonist 29.
`CSCCC(C(=O)Nc1c(C)cccc1C)n1c(-c2cc(C)cs2)nc2ccccc21` (configuration not stated) gave DRD3 agonist -21 and DRD3 antagonist -66*.
Screening O=C1c2cccc3c(O)ccc(c23)C(=O)N1c1ccc(Cl)cc1 returned DRD3 agonist 2, TRPML1 ag 104*, TRPML1 inh -8 and DRD3 antagonist 3.
Screening CC(C)CCNC(=O)C1CCN(c2nc3ccccc3o2)CC1 returned DRD3 agonist 5, TRPML1 ag 2, TRPML1 inh -20 and DRD3 antagonist 5.
For O=C(C1=C[C@H](c2coc3ccccc3c2=O)C[C@H](OCc2ccc(CO)cc2)O1)N1CCN(Cc2ccc3c(c2)OCO3)CC1 the results were DRD3 agonist -50, TRPML1 ag 1, TRPML1 inh -1 and DRD3 antagonist -50*.
For O=C(CSc1ccc2nnc(-c3ccncc3)n2n1)Nc1ccc2c(c1)OCCO2 the results were DRD3 agonist -4, TRPML1 ag 0, TRPML1 inh 13 and DRD3 antagonist -59*.
Screening COc1ccc(C(CNC(=O)C(C)(C)Oc2ccc(Cl)cc2)N2CCCCC2)cc1 (configuration not stated) returned DRD3 agonist -14, TRPML1 ag 0, TRPML1 inh -28 and DRD3 antagonist -83*.
Screening COc1cc2c(NC3CCN(C)CC3)nc(N3CCCN(C)CC3)nc2cc1OCC1CCNCC1 returned TRPML1 ag 0.
O=C(NCc1nc2ccccc2[nH]1)C1=C[C@H](C2CCCCC2)C[C@H](OCc2ccc(CO)cc2)O1 was read as DRD3 agonist 41*, TRPML1 ag -1, TRPML1 inh 15 and DRD3 antagonist 60.
For O=C(NCCN1CCCC1)c1ccc2c(=O)n(CCc3ccccc3)c(=O)[nH]c2c1 the results were DRD3 agonist -5, TRPML1 ag 0, TRPML1 inh 7 and DRD3 antagonist -21.
`C=C1[C@@H]2CC[C@@H](C2)C1(C)C` gave DRD3 agonist 1.
Screening CC(C)c1cnc2c(c1SCc1cccc(F)c1)c(=O)n(C)c(=O)n2C returned DRD3 agonist 7, TRPML1 ag 2 and TRPML1 inh -21.
For Cc1ccc(NC2=C(N3CCCCC3)C(=O)c3ccccc3C2=O)cc1 the results were DRD3 agonist -12, TRPML1 ag 1, TRPML1 inh 7 and DRD3 antagonist -63*.
`CCCCn1nnnc1C(c1ccccc1)N1CCN(C)CC1` (configuration not stated) gave DRD3 agonist 0, TRPML1 ag -1 and DRD3 antagonist 22.
Screening CN(N=O)c1ccc2c(c1)Cc1ccccc1-2 returned TRPML1 ag -1.
Screening CCOc1ccc(N2CC(C(=O)Nc3nnc(Cc4ccc(OC)c(OC)c4)s3)CC2=O)cc1 (configuration not stated) returned DRD3 agonist 5, TRPML1 ag -1, TRPML1 inh -2 and DRD3 antagonist 7.
Screening c1cc2c3c(c1)CCCN3CCC2 returned TRPML1 ag 0.
CN1CCN(c2nc(-c3ccncc3)nc3ccccc23)CC1 was read as DRD3 agonist -1, TRPML1 ag 0, TRPML1 inh -2 and DRD3 antagonist 75.
`Cc1cccc(NC(=O)Cn2c(=O)n(CCCS(=O)(=O)C3CCCCC3)c(=O)c3ccccc32)c1` gave DRD3 agonist 6, TRPML1 ag 2 and TRPML1 inh -13.
